# Assay outcomes (PubChem)
# S-ASM inh – human S-ASM enzyme inhibition. 340,000 compounds, 0.006% hits. placental ASM, HMU-PC fluorogenic substrate, 60 min. Potency, µM (top dose mostly 57.5 µM), for inactives: at the highest dose activity change, negative = inhibition, usual class: inhibitors; further: potency means the concentration at half of the fitted maximal effect
# Target sequence (P17405 47-631 limits assumed): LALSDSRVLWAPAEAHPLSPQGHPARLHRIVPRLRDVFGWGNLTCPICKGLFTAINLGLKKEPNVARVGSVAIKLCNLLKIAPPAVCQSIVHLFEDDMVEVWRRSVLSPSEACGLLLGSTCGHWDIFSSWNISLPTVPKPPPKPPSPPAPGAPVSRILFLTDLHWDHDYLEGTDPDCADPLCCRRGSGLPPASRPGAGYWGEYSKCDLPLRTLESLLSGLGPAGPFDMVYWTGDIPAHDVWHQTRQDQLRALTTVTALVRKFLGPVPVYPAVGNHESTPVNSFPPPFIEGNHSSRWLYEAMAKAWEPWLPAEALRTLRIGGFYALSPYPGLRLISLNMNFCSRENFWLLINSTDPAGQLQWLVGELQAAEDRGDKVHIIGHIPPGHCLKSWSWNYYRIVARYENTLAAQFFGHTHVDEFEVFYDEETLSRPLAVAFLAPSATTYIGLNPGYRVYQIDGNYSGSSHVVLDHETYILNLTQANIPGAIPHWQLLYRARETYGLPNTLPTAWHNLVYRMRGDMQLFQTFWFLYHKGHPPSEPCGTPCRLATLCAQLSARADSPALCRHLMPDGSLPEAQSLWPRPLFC
#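 Human placenta-derived ASM enzyme was preincubated with compound for 10 minutes at room temperature, then given fluorogenic substrate HMU-PC0 (9 uM final) for 60 minutes at 37 °C; a pH 10 stop preceded fluorescence reading at Ex 386/Em 447 nm.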
# TDP1 cell noCPT – qHTS for Inhibitors of human tyrosyl-DNA phosphodiesterase 1 (TDP1): qHTS in cells in absence of CPT; DT40 Tdp1-/- hTDP1 cells, no CPT, ATP luminescence, 48 h; Potency, µM (series often up to 46.2 µM), for inactives: at the top dose activity change, negative = growth inhibition, actives largely listed as inhibitors; 420,000 compounds, 15% hits; AID 686978, 2013; further: potency means the concentration at half of the fitted maximal effect; on the % scale 0 is the no-effect control and ±100 the full control effect; nearly all actives have a fitted effect of over 55% in size
#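 DT40 Tdp1-/-;hTDP1 cells, no CPT (DMSO vehicle only), 400 cells/well; compounds pin-transferred; ≥48 hr, 37 °C; CellTiter-Glo 30 min RT dark, luminescence read.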
# IL-1B inflam inh – inflammasome signaling inhibition, IL-1 beta readout. THP-1 LPS/ATP IL-1B secretion, AlphaLISA, 16 h; stronger effect = lower value. activity change, % at 57.5 µM. 360,000 compounds, 4.7% hits; in the data active means activity change below about -50%; inconclusive means mostly about -30% to -49%; further: on the % scale 0 is the no-effect control and ±100 the full control effect
#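 THP-1 cells pretreated 1 hr with compounds (up to 57.5 uM final), then stimulated with LPS (250 ng/mL final) plus ATP (1.25 mM final); secreted IL-1B measured by AlphaLISA after 16 hr, decreased signal indicating inhibition.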
# TDP1 cell CPT – DT40-hTDP1 cell growth loss with CPT. chicken DT40 Tdp1-/-;hTDP1 cells + 20 nM CPT, ATP luminescence, 48 h. 420,000 compounds, 12% hits. Potency, µM (series often up to 46.2 µM), without a hit: at the top dose activity change, negative = growth inhibition, hits mostly inhibitors; further: potency means the concentration at half of the fitted maximal effect; on the % scale 0 is the no-effect control and ±100 the full control effect; nearly all actives have a fitted effect of over 55% in size
#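 Cell growth measured by CellTiter-Glo luminescence after a minimum 48 h, 37 C compound exposure with 20 nM CPT in Tdp1-knockout DT40 cells stably expressing hTDP1, seeded 400/well; qHTS titration format.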
# TGFb SMAD3 inh – inhibitors of TGF-b signaling. 410,000 compounds, 1.2% hits. Potency, µM (top dose mostly 46.1 µM), inactives show at the highest dose activity, negative = inhibition, hits mostly inhibitors. HepG2 CAGA-GFP TGF-b/SMAD3 reporter, GFP fluorescence, 18 h; TGF-beta stimulated, 500 pg/mL final. AID 588855; further: potency means the concentration at half of the fitted maximal effect; on the % scale 0 is the no-effect control and ±100 the full control effect; nearly all actives have a fitted effect of over 65% in size
#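 Cell-based qHTS in HEPG2 carrying a CAGA-GFP Smad reporter; compounds added before 500 pg/mL final TGF-beta, 18 h incubation at 37 degrees C, GFP fluorescence quantified per cell by imaging cytometry.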
# HepG2 tox-1 – kills HepG2 cells in TGF-b inhibitor counter-screen | HepG2 CAGA-GFP viability, ATP luminescence, 18 h | Potency, µM (titrated, usually from 46.1 µM), for inactives: at the highest dose activity change, negative = cytotoxicity, actives largely listed as cytotoxic | 410,000 compounds, 0.76% hits | AID 588856; further: potency means the concentration at half of the fitted maximal effect
#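 HepG2 CAGA-GFP cells (1000/well, DMEM with 1% FBS) received compound, then TGF-beta at 500 pg/mL final, and were incubated 18 hours at 37 degrees C. Viability was read by CellTiter-Glo luminescence. Media-only wells were set as complete cell-killing and DMSO as no toxicity.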
# TGFb CAGA inh – TGF-b pathway inhibition, cherry-pick retest; shares compounds with TGFb SMAD3 inh; HepG2 CAGA-GFP TGF-b reporter, GFP fluorescence, 18 h; cells stimulated with TGF-beta, 500 pg/mL; Potency, µM (doses to about 46.1 µM), without a hit: top-dose activity, negative = inhibition, hits mostly inhibitors; 1,600 compounds, 63% hits; further: potency means the concentration at half of the fitted maximal effect; on the % scale 0 is the no-effect control and ±100 the full control effect; nearly all actives have a fitted effect of over 65% in size
# HepG2 tox-2 – HepG2 cytotoxicity, TGF-b inhibitor counterscreen. Potency, µM (highest dose often 46.1 µM), for inactives: at the top dose activity, negative = cytotoxicity, hits mostly inhibitors. shares compounds with TGFb SMAD3 inh. 1,600 compounds, 27% hits. AID 720535. HepG2 CAGA-GFP viability, ATP luminescence, 18 h; cells stimulated with TGF-beta, 500 pg/mL; further: potency means the concentration at half of the fitted maximal effect; on the % scale 0 is the no-effect control and ±100 the full control effect; nearly all actives have a fitted effect of over 70% in size
# CCL64 TGFb inh – blocks TGF-b signaling in CCL64 reporter cells; 1,600 compounds, 41% hits; Potency, µM (doses to about 46.1 µM), for inactives: at the highest dose activity, negative = inhibition, hits mostly inhibitors; shares compounds with TGFb SMAD3 inh; CCL64 CAGA-GFP reporter, TGF-b stimulated, GFP fluorescence, 18 h; further: potency means the concentration at half of the fitted maximal effect; nearly all actives have a fitted effect of over 65% in size
# TGFb COP inh – TGF-b inhibition validated with COP promoter; HepG2 COP-GFP TGF-b reporter, GFP fluorescence, 18 h; cells stimulated by added recombinant TGF-beta; AID 720537; shares compounds with TGFb SMAD3 inh; Potency, µM (series often up to 46.1 µM), without a hit: top-dose activity, negative = inhibition, hits mostly inhibitors; 1,600 compounds, 3% hits; further: potency means the concentration at half of the fitted maximal effect; nearly all actives have a fitted effect of over 70% in size
# Numbers without * were called inactive; ? = inconclusive; . = no result given; [ ] = dose if it differs, or a comment. Hits are enriched below; roughly 19% of the tested compounds scored in any of these assays. Unless noted, the call rests on the fitted dose curve; in most records, active means well fitted curve in the direction sought with a large enough effect; inconclusive means small, poorly fitted or top-dose-only effect, or another doubt; inactive means no such curve, though single readings can be large; an effect the other way counts as inactive or inconclusive.
SMILES,S-ASM inh,TDP1 cell noCPT,IL-1B inflam inh,TDP1 cell CPT,TGFb SMAD3 inh,HepG2 tox-1,TGFb CAGA inh,HepG2 tox-2,CCL64 TGFb inh,TGFb COP inh
CCOc1ccc(CCNC(=O)COC(=O)c2cc(S(=O)(=O)N3CCOCC3)ccc2F)cc1OCC,-3%,-19%,-2,6%,13%,10%,.,.,.,.
CSc1nnc(CCNC(=O)c2ccc(-c3cccc(F)c3)cc2)n1-c1ccc(F)cc1,.,-14%,.,9%[9.04 µM],.,.,.,.,.,.
CC(=O)Nc1ccc(S(=O)(=O)N2CCN(CC(O)COc3ccc4ccccc4c3)CC2)cc1 (stereo not drawn),-5%,?,-61*,?,?,-18%,26µM*,-29%,-3%,7%
O=C(CNc1ccc(Cl)c(C(F)(F)F)c1)N1CCN(S(=O)(=O)c2ccccc2)CC1,-5%,?,-30,?,13µM*,-8%,12µM*,-3%,-25%,-10%
CCOC(=O)CNC(=O)CSc1nnc(Cn2c(=O)sc3ccccc32)n1-c1ccccc1C,3%,?,-94*,?,?,-29%,?,-5%,4%,1%
Cc1ccc2[nH]c(=O)c(CN(Cc3nnnn3C3CCCC3)C3CCCCC3)cc2c1,5%,-9%,20,-12%,-21%,-14%,.,.,.,.
Cn1c(SCC(=O)O)nc2sc3c(c2c1=O)CCC3,6%,-16%,18,-14%,-4%,-5%,.,.,.,.
CCn1c(=O)c(C(=O)CN2CCN(S(=O)(=O)c3cc(C)ccc3C)CC2)c(N)n(Cc2ccccc2)c1=O,-1%,16µM*,0,10µM*,11µM*,-14%,12µM*,?,12µM*,66%
COc1ccc2cc(-c3ccccc3F)ncc2c1,5%,?,67,?,?,-31%,-9%,-21%,0%,9%
COc1ccc(-c2noc(CSc3nnc(C)n3-c3ccc(C)cc3)n2)cc1OC,.,?,.,?,1%,-20%,.,.,.,.
Cn1c(C(=O)N2CCCC(C(=O)NCCCSC3CCCCC3)C2)cc2sccc21 (stereo not drawn),-9%,-79%,-11,?,13µM*,-16%,?,?,?,30%
